# Inconclusive results are not listed. The source made the active and inactive calls. The calls were made as follows, unless noted: active = hit-call score of the fitted dose curve at least 0.9, where 1 is the maximum; inconclusive = response in the unintended direction; inactive = score below 0.9.
# Columns and labels:
# [1] = read-out: sulfotransferase (SULT2A), SULT2A1 (gene 6822); assay: CLD_SULT2A_48hr: CellzDirect (CLD) Gene Expression Assay for sulfotransferase (SULT2A) at 48 hours (AID 2283710);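 also: hits raise SULT2A1 transcript above the 0.2% DMSO vehicle baseline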
# How it was run: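 SULT2A1 transcript measured by qNPA chemiluminescence in human primary hepatocyte cultures after 48 h, with fresh dosing solutions on two consecutive days; gain-of-signal fitting against 0.2% DMSO vehicle; cytotoxicity annotated from phase-contrast morphology.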
# [2] = Tanguay_ZF_120hpf_ActivityScore_legacy: (Legacy) Oregon State University Tanguay Lab 120 Hour Post-fertilization zebrafish Assay Score for Activity (AID 2283742);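 as to AC50: dechorionated Tropical 5D wild-type zebrafish embryos held singly per well; static exposure from 6 hpf until 120 hpf at 28 °C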
# How it was run: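 In this whole-embryo screen, dechorionated zebrafish were exposed from 6 hpf until 120 hpf at 28C under a 0.64% DMSO vehicle. Developmental malformations and death were recorded by brightfield microscopy as binary endpoints.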
# [3] = STM_H9_OrnithineISnorm_perc: Stemina devTOX quickPredict H9 human embryonic stem cell (hESC)-based Assay for Ornithine (ORN) Metabolite Biomarker, Normalized (AID 2283712; active = hit-call score of the fitted dose curve at least 0.9, where 1 is the maximum; inactive = score below 0.9;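 also: ornithine released into spent medium during last day measured by mass spectrometry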)
# How it was run: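 Ornithine secreted by H9 hESCs after 72h compound treatment (daily media/compound renewal) was quantified in final-day media by UPLC-HRMS. Values are isotope-standard-normalized, expressed relative to 0.1% DMSO, fitted in positive direction.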
# [4] = STM_H9_CystineISnorm_perc: Stemina devTOX quickPredict H9 human embryonic stem cell (hESC)-based Assay for Cystine (CYSS) Metabolite Biomarker, Normalized (AID 2283713; active = hit-call score of the fitted dose curve at least 0.9, where 1 is the maximum; inactive = score below 0.9)
# How it was run: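 Cells are held undifferentiated and treated for 72h, receiving fresh medium with compound every 24h. Cystine secreted during the final day is quantified by UPLC-HRMS against a labeled spike-in, then expressed relative to the DMSO vehicle median.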
# [5] = ArunA_CellTiter_hNC: Viability Assessment in the ArunA Biomedical's Oris Neural Crest (hNC) Cell Migration Assay (AID 2283752)
# How it was run: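 Seed 60,000 hNC cells per well onto Matrigel in basal growth medium containing LIF and bFGF. Incubate 16 h at 37C. Replace with test medium containing chemical for 72 h, then assess viability by CellTiter Aqueous One.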
# [6] = ArunA_CellTiter_hNP: Viability Assessment in the ArunA Biomedical's Oris Neural Crest (hNC) Cell Migration Assay (AID 2283753)
# Method: ArunA_CellTiter_hNP is a cell-based, single-readout assay that uses human H9-derived neuroprogenitor stem cells (hNP1).Measurements were taken 72 hours after chemical dosing in a 96-well plate.ArunA_CellTiter_hNP is an assay component measured from the ArunA_CellTiter_hNP assay. It is designed to make measurements of viability, a form of viability reporter, as detected with fluorescence intensity signals by HCS Fluorescent Imaging technology. Data from the assay component ArunA_CellTiter_hNP was analyzed at the endpoint, ArunA_CellTiter_hNP, in the positive analysis fitting direction relative to DMSO as the negative control and baseline of activity. Using a type of viability reporter, loss-of-signal activity can be used to understand the viability. To generalize the intended target to other relatable targets, this assay endpoint is annotated to the cell cycle intended target family, where the subfamily is cytotoxicity.
# To assess the hNP and hNC migration and cell titer endpoints, 60,000 cells per well were plated onto Matrigel in basal growth medium with LIF and bFGF in a 96-well plate format. Plates were incubated for 16 h at 37C followed by a 72 h exposure to chemical in the test medium. For the migration endpoints, cells were seeded and incubated in presence of 'seeding stoppers' to prevent cell migration and growth into the detection zone. At the beginning of chemical exposure, stoppers were removed, and growth medium was replaced with test medium. In the case of the stopper control wells, stoppers remained in place following replacement of growth medium with test medium. […] Cell viability in the detection zone was quantitated using a Flexstation3 microplate reader (ex494 nm/em 517 nm). Corresponding cell titer endpoints were assessed for the hNP and hNC cells using the Promega CellTiter Aqueous One Solution Cell Proliferation Assay (Cat no. G3581; CellTiter 96). Finally, to gain insight into the mechanisms by which cells migrate into the detection zone, Ki-67 expression was quantified for 10 additional chemicals in the hNP and hNC systems. […]
# [7] = ArunA_Migration_hNP: ArunA Biomedical's Oris Neuroprogenitor (hNP) Cell Migration Assay (AID 2283754)
# How it was run: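 Readout is calcein-AM fluorescence (ex494/em517) of cells migrating into the detection zone, relative to DMSO. hNP1 cells (H9-derived) grown on Matrigel behind stoppers 16 h, then stoppers pulled and chemical applied 72 h; cytochalasin D as control.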
# [8] = CEETOX_H295R_MTT_cell_viability: Viability Assessment in the CeeTox HT-H295R MTT Assay (AID 2283718; active = hit-call score of the fitted dose curve at least 0.9, where 1 is the maximum; inactive = score below 0.9;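 as to AC50: curve fitted both ways so AC50 may mark viability loss or gain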)
# How it was run: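 H295R cells prestimulated 48 h with 10 uM forskolin, then exposed 48 h to test chemical (0.1% DMSO final). Viability by MTT (0.5 mg/ml, 4 h, 37 C), absorbance 570/650 nm; percent change versus DMSO, bidirectional fit.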
# [9] = read-out: HMG-CoA synthase (HMGCS2), HMGCS2 (gene 3158); assay: CLD_HMGCS2_48hr: CellzDirect (CLD) Gene Expression Assay for HMG-CoA synthase (HMGCS2) at 48 hours (AID 2283711)
# How it was run: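 mRNA induction read by qNPA chemiluminescence, 48 h after dosing. Cultured primary human liver cells (two donor preparations) received fresh compound daily over two days against 0.2% DMSO vehicle; morphology-based cytotoxicity noted alongside.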
# [10] = STM_H9_OrnCyssISnorm_ratio: Stemina devTOX quickPredict H9 human embryonic stem cell (hESC)-based Assay for Ornithine (ORN):Cystine (CYSS) Ratio (AID 2283714)
# How it was run: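 H9 hESC, 72h, q24h re-dose; last-day media → acetonitrile deproteinization → UPLC-HRMS. ORN:CYSS ratio from isotope-normalized EIC areas, vs 0.1% DMSO; MTX references on each plate.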
smiles,measurement,setting,value
CC(C)C1(C)N=C(c2nc3ccccc3cc2C(=O)O)NC1=O (centres undefined),outcome,[1],inactive
same,outcome,[2],inactive
COC(=O)C=C(C)OP(=O)(OC)OC,outcome,[1],inactive
same,outcome,[2],inactive
C=CCC1=C(C)[C@@H](OC(=O)[C@@H]2[C@@H](C=C(C)C)C2(C)C)CC1=O,outcome,[1],inactive
same,outcome,[3],inactive
same,outcome,[4],inactive
same,outcome,[2],inactive
same,AC50,[5],0.992 µM (active)
same,outcome,[6],inactive
same,outcome,[7],inactive
CCOC(=O)C(Cl)Cc1cc(-n2nc(C)n(C(F)F)c2=O)c(F)cc1Cl (centres undefined),outcome,[1],inactive
same,AC50,[8],0.0412 µM (active)
same,AC50,[2],2.02 µM (active)
CCCCNC(=O)OCC#CI,AC50,[2],15.8 µM (active)
CC(C)Oc1cc(-n2nc(C(C)(C)C)oc2=O)c(Cl)cc1Cl,AC50,[1],2.92 µM (active)
same,outcome,[8],inactive
same,outcome,[2],inactive
CC1=C(C(=O)Nc2ccccc2)SCCO1,outcome,[8],inactive
same,AC50,[2],47.7 µM (active)
CCCN(CCC)c1c([N+](=O)[O-])cc(S(N)(=O)=O)cc1[N+](=O)[O-],AC50,[1],6.29 µM (active)
same,outcome,[2],inactive
CCOc1cc(Oc2ccc(C(F)(F)F)cc2Cl)ccc1[N+](=O)[O-],outcome,[1],inactive
same,outcome,[8],inactive
same,outcome,[2],inactive
Cc1cc(Cl)ccc1OCC(=O)O,outcome,[9],inactive
same,outcome,[8],inactive
same,outcome,[2],inactive
COc1cnc(OC)n2nc(NS(=O)(=O)c3c(OCC(F)F)cccc3C(F)(F)F)nc12,outcome,[1],inactive
same,outcome,[2],inactive
Cc1ccc(-c2c(Cl)nc(C#N)n2S(=O)(=O)N(C)C)cc1,AC50,[2],2.27 µM (active)
CCCCNC(=O)n1c(NC(=O)OC)nc2ccccc21,AC50,[3],6.13 µM (active)
same,AC50,[4],8.39 µM (active)
same,AC50,[10],6.59 µM (active)
same,AC50,[8],0.015 µM (active)
same,outcome,[2],inactive
CNC(=S)S,outcome,[8],inactive
same,outcome,[2],inactive
OC(c1ccc(Cl)cc1)(c1cncnc1)c1ccccc1Cl (centres undefined),outcome,[1],inactive
same,AC50,[3],50 µM (active)
same,AC50,[10],77.7 µM (active)
same,AC50,[8],77.2 µM (active)
same,outcome,[2],inactive
Cc1c(F)c(F)c(COC(=O)C2C(/C=C(\Cl)C(F)(F)F)C2(C)C)c(F)c1F (centres undefined),outcome,[1],inactive
same,outcome,[8],inactive
same,AC50,[2],20.9 µM (active)
N#Cc1nn(-c2c(Cl)cc(C(F)(F)F)cc2Cl)c(N)c1S(=O)C(F)(F)F (centres undefined),outcome,[1],inactive
same,AC50,[3],35.5 µM (active)
same,AC50,[4],88.7 µM (active)
same,AC50,[10],81.7 µM (active)
same,outcome,[2],inactive
same,AC50,[5],43.8 µM (active)
same,AC50,[6],36.8 µM (active)
same,AC50,[7],50 µM (active)

# — PubChem BioAssay (EPA / NIEHS)
